Screening data as filed in PubChem BioAssay.
Most compounds without a hit are left out; they make up all but 2.6% or so of the library.
GALK inh: GALK (human) enzyme inhibition; recombinant GALK, Kinase-Glo ATP luminescence, 1 h; P51570; 44,000 tested, under 10 active; AID 1347072; Potency, µM (series often up to 57.5 µM), for the others: at the highest dose activity, negative = inhibition, hits mostly inhibitors;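 note: plate controls were full GALK reaction for no effect and reaction lacking GALK for full effect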
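Compounds were pinned into ATP buffer, then GALK-galactose mix was added (final 5 nM enzyme, 35 uM ATP, 100 uM galactose, pH 8.0). After 1 h at room temperature, Kinase-Glo Plus was added and luminescence read.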
DRV1 agonist: agonists of human resolvin D1 receptor DRV1 (GPR32); CHO-K1 GPR32 beta-arrestin PathHunter luminescence, 90 min; zero percent set by DMSO-only wells; 2.5% of 48,000 active; activation, % at 76.9 µM;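 active = activation of at least 60% and not above a set upper limit, about 1 call in 100 departs from these limits; inconclusive = activation of 40% to 60%, or above that upper limit; inactive = activation under 40%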; note: 0% is about no effect
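GPR32 activation in stably transfected CHO-K1 cells, detected as beta-arrestin recruitment by enzyme-fragment complementation. Compound exposure: 90 min, 37 °C.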
B2AR arrestin ag: agonists recruiting beta-arrestin to human beta2-adrenergic receptor; P07550; HTLA Tango cells, beta-arrestin recruitment, luciferase luminescence, 18 h; Potency, µM (doses to about 46.1 µM), most hits filed as activators; 44,000 tested, under 10 active;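 note: potency is the fitted concentration of half-maximal effect; 0% = DMSO and full agonism = EC100 isoproterenol or metaproterenol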
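Ligand-induced beta-arrestin recruitment to recombinant beta2-AR is measured via a tTA-driven luciferase reporter in Tango cells after 18 hr compound exposure at 37 degrees C. Concentrations span up to 46 microM.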
TSG101-PTAP inh: TSG101-PTAP interaction inhibition, HIV-1 budding; Potency, µM (doses to about 115 µM), most hits filed as inhibitors; Fluorescence polarization, FITC-PTAP peptide/Tsg101, 20 min; Q99816; 44,000 tested, under 10 active; note: potency is the fitted concentration of half-maximal effect; 0% is about no effect
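Compounds pinned into 10 uM Tsg101 binding domain, then 50 nM FITC-PTAP peptide added in pH 7.5 HEPES buffer; FP read after 20 min, room temperature. Total S+P intensity flags fluorescent compounds; active cut-off <25 µM, efficacy <60%.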
GALC G270D act: enhancers of human galactocerebrosidase G270D mutant activity in cells; 145M-Twi-hGALC-G270D cells (Twitcher mouse brain line with human GALC G270D), HMU-beta-Gal fluorescence, 48 h; P54803; 0.1% of 45,000 active; Potency, µM (series often up to 57.5 µM), most hits filed as activators; note: potency is the fitted concentration of half-maximal effect; 0% is about no effect; nearly all actives have a fitted effect of over 65% in size
Target sequence (P54803 whole entry G286D): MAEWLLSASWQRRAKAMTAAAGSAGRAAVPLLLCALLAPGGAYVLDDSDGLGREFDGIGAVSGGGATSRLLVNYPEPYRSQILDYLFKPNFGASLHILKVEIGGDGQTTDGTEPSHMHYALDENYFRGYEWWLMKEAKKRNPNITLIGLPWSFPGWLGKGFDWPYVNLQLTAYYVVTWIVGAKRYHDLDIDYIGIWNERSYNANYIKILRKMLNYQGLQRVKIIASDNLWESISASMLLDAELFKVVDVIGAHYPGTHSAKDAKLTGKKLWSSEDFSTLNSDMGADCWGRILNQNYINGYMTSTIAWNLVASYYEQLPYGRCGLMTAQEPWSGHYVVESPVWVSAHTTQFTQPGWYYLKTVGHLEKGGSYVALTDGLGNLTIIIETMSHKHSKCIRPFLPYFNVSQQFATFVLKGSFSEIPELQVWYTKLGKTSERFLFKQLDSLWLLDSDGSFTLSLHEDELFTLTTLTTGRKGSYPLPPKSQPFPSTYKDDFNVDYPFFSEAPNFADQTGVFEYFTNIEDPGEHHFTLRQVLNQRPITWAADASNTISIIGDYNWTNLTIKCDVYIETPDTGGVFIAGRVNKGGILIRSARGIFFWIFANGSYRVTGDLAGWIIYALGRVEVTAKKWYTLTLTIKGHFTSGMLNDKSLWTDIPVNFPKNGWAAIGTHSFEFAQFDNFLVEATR
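Fluorogenic HMU-b-Gal hydrolysis (0.1 mM final, pH 5.2 citrate-phosphate with 1 mg/mL sodium taurocholate; carbonate stop buffer) measures mutant GALC activity after compound treatment of live 145M-Twi Twitcher brain cells stably carrying human GALC-G270D, with wild-type GALC line alongside; activation sought.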
* hit, by the source's call; i = inactive; ? = inconclusive; . = not tested or not shown; ! = repeats disagree. Unless noted, calls come from the whole dose curve; as a rule, active = well fitted curve in the direction sought with a large enough effect; inconclusive = small, poorly fitted or top-dose-only effect, or another doubt; inactive = no such curve, though single readings can be large; an effect the other way counts as inactive or inconclusive.

SMILES | GALK inh | DRV1 agonist | B2AR arrestin ag | TSG101-PTAP inh | GALC G270D act
CCOC(=O)c1[nH]c(C)c(C(=O)NCCc2ccccc2)c1C | -0.7% | 84.6* | i | i | i
CCOc1ccc(S(=O)(=O)Nc2ccc3oc(C)c(C(=O)OC(C)C)c3c2)cc1 | 1.9% | 87.0* | i | i | i
Cc1ccc(CNC(=O)c2nc(-c3ccc(Cl)cc3)n3c2CCCCC3)cc1 | -4.2% | -38.5 | i | i | i
CN(C)CCNC(=O)C1CCN(Cc2cc3ccccc3n2Cc2ccccc2)CC1 | -0.8% | 63.9* | i | i | i
Cc1ccc(NS(=O)(=O)c2ccc(-n3cccn3)cc2)c(Br)c1 | -4.6% | 71.7* | i | i | i
CCOc1ccccc1NC(=O)c1c(NC(=O)c2ccncc2)sc2c1CCC(C(C)(C)C)C2 (stereo unspecified) | 1.8% | 113.1* | i | i | i
CCOc1ccc(NC(=O)c2cnn(-c3ccc(C)c(C)c3)c2C2CCN(C(=O)OC(C)(C)C)CC2)cc1 | 0.1% | -20.8 | i | i | i
CCn1c(=O)cc(OCC(=O)N2CCN(c3ccc(C)cc3)C(C)C2)c2ccccc21 (stereo unspecified) | 5.0% | 74.2* | i | i | i
CCOc1ccccc1NC(=O)COC(=O)CC(C)(C)CC1=NS(=O)(=O)c2ccccc2N1 | -1.4% | 83.4* | i | i | i
Cn1cc(C(=O)[C@@H]2CCc3nc[nH]c3C2)c2ccccc21 | . | 5.9 | . | . | i
CCOCCCn1c(=N)c(C(=O)NC(C)c2ccccc2)cc2c(=O)n3cccc(C)c3nc21 (stereo unspecified) | 0.8% | -5.5 | i | i | 20µM*
COc1cccc(NS(=O)(=O)c2ccc3[nH]cc(C(=O)NC4CCCCC4)c(=O)c3c2)c1 | -2.1% | 103.4* | i | i | i
C[C@@H](O[C@H]1OCCN(Cc2n[nH]c(=O)[nH]2)[C@H]1c1ccc(F)cc1)c1cc(C(F)(F)F)cc(C(F)(F)F)c1 | . | 27.3 | . | . | i
Nc1c(C(=O)Nc2ccc(Br)cc2)sc2nc(-c3ccncc3)ccc12 | 3.6% | -20.5 | i | i | i
CNS(=O)(=O)c1cn(CC(=O)Nc2ccc(OC)c(Cl)c2)cc1S(=O)(=O)NC | 0.0% | -3.8 | i | i | i
COc1ccc(Cl)cc1NC(=O)Cn1c(=O)oc2cc(S(=O)(=O)N3CCCCCC3)ccc21 | -3.2% | 6.6 | i | i | i
Cc1ccc2oc(-c3cc(NC(=O)Cc4ccccc4)ccc3Cl)nc2c1 | -2.2% | 64.3* | i | i | .
COc1ccc(OC)c(-c2cc(C(=O)Nc3cnn(Cc4ccc(Cl)cc4Cl)c3)no2)c1 | 5.2% | 90.6* | i | i | .
COc1ccc(NC(=O)C(NC(=O)C2CCC(C)CC2)C(C)C)cc1 (stereo unspecified) | 0.0% | -2.8 | i | i | i
CCn1c(=O)cc(OCC(=O)NCc2ccc(F)cc2Cl)c2ccccc21 | 6.3% | 6.7 | i | i | i
Cc1ccc(CS(=O)(=O)c2ncc(Cl)c(C(=O)Nc3nc4ccc(F)cc4s3)n2)cc1 | 6.7% | 80.0* | i | i | i
COc1ccc(-n2nc(CCC(=O)N(C)O)cc2-c2ccc(Cl)cc2)cc1 | . | ? | . | . | i
CCCCN1CC(c2nc3ccccc3n2CCCCOc2cccc(C)c2C)CC1=O (stereo unspecified) | -9.2% | 109.2* | i | i | i
CC(=O)Nc1ccc2nc(SCCOc3ccccc3)sc2c1 | 5.2% | 118.3* | i | i | i
CC(C)c1ccc(NS(=O)(=O)c2ccc3[nH]cc(C(=O)NC4CCCCC4)c(=O)c3c2)cc1 | -2.9% | -0.2 | i | i | i
SMILES | GALK inh | DRV1 agonist | B2AR arrestin ag | TSG101-PTAP inh | GALC G270D act
CCOc1ccc(Sc2cc(C(=O)NC(C)CC)c3ccccc3n2)cc1 (stereo unspecified) | -1.5% | 3.6 | i | i | i
Cc1ccc(S(=O)(=O)Cc2nc(-c3ccc(C(=O)NCc4ccccc4)cc3)oc2C)cc1 | 0.2% | 77.2* | i | i | i
Cc1ccc(C(=O)Nc2ccc3oc(-c4ccccc4C)nc3c2)cc1 | -0.2% | 75.9* | i | i | i
Cc1ccccc1-c1nc(CS(=O)(=O)CC(=O)NCCc2ccccc2)c(C)o1 | -1.7% | -0.4 | i | i | i
COc1cccc(NS(=O)(=O)c2ccc3[nH]cc(C(=O)NCCc4ccccc4)c(=O)c3c2)c1 | 8.9% | 11.6 | i | i | i
COc1cc(Cl)c(NS(=O)(=O)c2cc(-c3cc(C)no3)ccc2OC)c(OC)c1 | -1.8% | -15.4 | i | i | i
COc1ccc(NC(=O)/C(C#N)=C/c2ccc(C)o2)cc1 | 0.0% | 12.0 | i | i | i
O=C(c1cc(O)c(O)c(O)c1)c1ccc(O)c(O)c1O | . | -27.9 | . | . | i
COc1ccc(-c2cc(C(=O)Nc3c(C)nn(Cc4ccccc4C)c3C)no2)cc1 | -0.4% | 24.2 | i | i | .
CCCN1CCCc2cc(CN(CCCN3CCOCC3)C(=O)Nc3ccc(CC)cc3)ccc21 | 1.0% | 61.3* | i | i | i
C#C[C@]1(O)CC[C@H]2[C@@H]3CCc4cc(OC)ccc4[C@H]3CC[C@@]21C | . | 68.5* | . | . | i
CCc1nc2ccccc2n1CCCCOc1ccc(C)cc1 | 3.5% | ? | i | i | i
COc1ccc(C)cc1NC(=O)Cn1c(=O)oc2cc(S(=O)(=O)N3CCCCC3)ccc21 | -1.4% | 84.0* | i | i | i
CCC(=O)N1CCc2cc(CNS(=O)(=O)c3ccc(C(C)C)cc3)ccc21 | 7.2% | 108.6* | i | i | i
O=C(COc1ccccc1)Nc1ccc2nc(SCCOc3ccccc3)sc2c1 | -11.4% | -5.0 | i | i | i
Cc1ccc(S(=O)(=O)N(CC(O)Cn2c3ccccc3c3ccccc32)c2cccc(C(N)=O)c2)cc1 (stereo unspecified) | -1.2% | 85.6* | i | i | i
CCCc1oc2ccc(NS(=O)(=O)c3ccc(OC)cc3)cc2c1C(=O)OCC | 1.1% | -16.9 | i | i | i
Cc1ccc(NC(=O)Cn2cc(S(=O)(=O)NC(C)C)c(S(=O)(=O)NC(C)C)c2)cc1Cl | -1.8% | 68.9* | i | i | i
CCCc1ncc(C(=O)O)s1 | . | -6.3 | . | . | i
N#Cc1ccc(-c2cccs2)nc1SCC(=O)Nc1cccc(C(F)(F)F)c1 | -4.0% | 82.3* | i | i | i
CCn1ccc2c(OCC(=O)Nc3ccccc3C(F)(F)F)cccc2c1=O | -4.9% | 84.9* | i | i | i
Cc1ccc(OCC(=O)Nc2ccc3nc(SCc4ccccc4)sc3c2)cc1 | -4.5% | -3.4 | i | i | i
Cc1cccc(N(CC(=O)NCCSc2ccc(Cl)cc2)S(C)(=O)=O)c1C | -0.1% | 103.4* | i | i | i
COC(=O)c1ccc(NC(=O)CSc2nc3cc4ccccc4cc3[nH]2)cc1 | 1.8% | 93.7* | i | i | i
CC(C)(CC(=O)NCc1ccc(Cl)cc1Cl)CC1=NS(=O)(=O)c2ccccc2N1 | -1.8% | 109.5* | i | i | i
